Test results published in PubChem BioAssay (EPA / NIEHS).
Active and inactive are the calls of the source. How the source made its calls: active means hit-call score of the fitted dose curve at least 0.9, where 1 is the maximum; inactive means score below 0.9.

Read-out: Monokine induced gamma interferon (MIG), CXCL9 (gene 4283)
Assay: BSK_KF3CT_MIG: BioMAP Diversity Plus: KF3CT Assay for Monokine induced gamma interferon (MIG) Biomarker Activity (AID 2284248)
Conditions: primary human keratinocytes with fibroblasts
Method: BSK_KF3CT is a cell-based, multiplexed-readout assay that uses keratinocytes and foreskin fibroblasts, a human skin primary cell co-culture, with measurements taken at 24 hours after chemical dosing in a 96-well plate.BSK_KF3CT_MIG is an assay component measured in the BSK_KF3CT assay. It measures MIG antibody related to regulation of gene expression using ELISA technology.Data from the assay component BSK_KF3CT_MIG was analyzed at the endpoint, BSK_KF3CT_MIG, in the positive analysis fitting direction relative to DMSO as the negative control and baseline of activity. Using a type of binding reporter, gain or loss-of-signal activity can be used to understand protein changes. To generalize the intended target to other relatable targets, this assay endpoint is annotated to the 'cytokine' intended target family, where the subfamily is 'chemotactic factor'.
The levels of cell surface (or secreted, indicated by the prefix "s") biomarker endpoints were measured by ELISA. Overt cytotoxicity to cells in confluent adherent cultures (all systems other than the BT system) was assessed by measuring total protein levels using sulforhodamine B (SRB) staining in parallel cultures at the time of biomarker measurements, indicated as SRB endpoints. For proliferation assays for adherent cell types, individual cell types are cultured at sub-confluence and relative cell numbers quantified by SRB staining at time points optimized for each system (48 h: 3C and CASM3C systems; 72 h: BT and HDF3CGF systems; 96 h: SAg system). SRB was performed by staining cells with 0.1% SRB after fixation with 10% TCA and reading wells at 560 nm.Viability and proliferation of PBMC (T cells) was quantified by Alamar Blue reduction for the SAg and BT systems. For PBMC viability (referred to as PBMC Cytotoxicity within the assay endpoint names), cells were plated (75,000/well in a 96-well plate) and then chemical samples added for 1 h before addition of activators, SEB and TSST-1 (20 ng/mL final concentration each). Cells were incubated for 90 h. Then, Alamar Blue (20 uL/well) (Invitrogen, Cat DAL1100) was added for 6 h, and the plates were read with a fluorescence microplate reader at 546/580 nm (excitation/emission). For PBMC proliferation, cells were plated and activated as above but incubated for only 16 h prior to addition of Alamar Blue. Plates were read after 6 h.

| SMILES | outcome |
| --- | --- |
| CCC(=O)OCc1ccccc1 | inactive |
| C=CCOC(=O)CCC1CCCCC1 | inactive |
| Cc1cc(C2(c3cc(C)c(O)cc3C)OS(=O)(=O)c3ccccc32)c(C)cc1O | inactive |
| CC(=O)OCCC(C)CC(C)(C)C (configuration not stated) | inactive |
| C[C@H]1C[C@@H]2[C@H]([C@@H](O)C[C@@]3(C)[C@H]2CC[C@]3(O)C(=O)CO)[C@@]2(C)C=CC(=O)C=C12 | inactive |
| NCCNCCN | inactive |
| CC[Si](OC(C)=O)(OC(C)=O)OC(C)=O | inactive |
| OC1OC[C@@H](O)[C@H](O)[C@H]1O (some centres not stated) | inactive |
| OC[C@H]1O[C@H](O[C@]2(CCl)O[C@H](CCl)[C@@H](O)[C@@H]2O)[C@H](O)[C@@H](O)[C@H]1Cl | inactive |
| Nc1cc([N+](=O)[O-])ccc1O | inactive |
| CC(=O)[C@H]1CC[C@H]2[C@@H]3CC=C4C[C@@H](O)CC[C@]4(C)[C@H]3CC[C@]12C | inactive |
| COc1cc(C=O)ccc1OC(=O)C(C)C | inactive |
